Experimental data taken from PubChem BioAssay (NCI).
This is part of a sample that, as a whole, favours compounds with a hit. Of some 83,000 tested, about 20% had one in any assay.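 The endpoint reported here, percent growth, reads 100 for growth as untreated, 0 for no net growth and -100 for all cells dead.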 A number with no mark means an inactive call. Calls of active or inactive are those of the source. How the source made its calls: active means growth percent below 10; inactive means the rest.

Tests used:
Test in all cases: NCI-60 one-dose screen, 48 h (100 = growth as untreated, 0 = no growth, -100 = all killed)
Conditions in all cases: 10 µM unless noted
[1] = system: DU-145 prostate
[2] = system: K-562 leukemia
[3] = system: MALME-3M melanoma
[4] = system: MDA-MB-231 breast
[5] = system: RXF 393 renal
[6] = system: SF-268 CNS
[7] = system: SF-295 CNS
[8] = system: SF-539 CNS
[9] = system: UACC-257 melanoma
[10] = system: M14 melanoma
[11] = system: HCT-15 colon
[12] = system: HT29 colon
[13] = system: SNB-75 CNS
[14] = system: SNB-19 CNS
[15] = system: U251 CNS
[16] = system: PC-3 prostate
[17] = system: SK-MEL-5 melanoma
[18] = system: UACC-62 melanoma
[19] = system: LOX IMVI melanoma
[20] = system: SK-MEL-28 melanoma

Structure (SMILES)	growth [1]	growth [2]	growth [3]	growth [4]	growth [5]	growth [6]	growth [7]	growth [8]	growth [9]	growth [10]	growth [11]	growth [12]	growth [13]	growth [14]	growth [15]	growth [16]	growth [17]	growth [18]	growth [19]	growth [20]
COP(=O)(OC)C(c1ccccc1)(c1ccccc1)c1ccccc1	112%	80.7%	103%	90.2%	36.9%	120%	60%	95.9%	82.1%	98.7%	107%	91.4%	108%	99.9%	87.7%	75.2%	89.5%	70.9%	84.2%	109%
CCN1CC2=C(Nc3nc(SC)[nH]c(=O)c3C2c2cc(OC)c(OC)c(OC)c2)/C(=C/c2cc(OC)c(OC)c(OC)c2)C1 (stereo not given)	112%	90.9%	112%	104%	106%	110%	100%	104%	97%	114%	104%	99.1%	92.2%	91.6%	83.8%	92.2%	88.6%	90.1%	91.1%	104%
CCCCc1ccc(C(N)=O)nc1	102%	109%	108%	102%	103%	101%	109%	105%	97.8%	100%	94.1%	109%	79.2%	102%	100%	98.7%	101%	93.1%	89%	-97.1% (active)
CCCCCCCCCCOC(C)=O	112%	107%	108%	107%	112%	106%	80%	96.1%	94%	106%	107%	106%	80.7%	108%	108%	93.4%	107%	103%	108%	110%
CN1CCC[C@@H]1CCO[C@](C)(c1ccccc1)c1ccc(Cl)cc1	91.5%	30.4%	71.8%	88.7%	38.7%	81.8%	63.2%	76.2%	23.4%	15.6%	62.2%	17.3%	52.3%	99.5%	64.3%	66.2%	-100% (active)	37.2%	70.7%	44.3%
Cc1ccc(/C=C(/C#N)n2nnc3ncccc32)cc1	-27.2% (active)	5.03% (active)	22.7%	-3.95% (active)	-28.4% (active)	25.3%	27.8%	-53.8% (active)	31.1%	-4.85% (active)	2.19% (active)	6.53% (active)	-2.77% (active)	56.7%	40.4%	22.3%	12.5%	22.1%	4.54% (active)	28.3%
CNNc1ncnc2c1cnn2-c1ccc(S(N)(=O)=O)cc1	112%	78.3%	112%	89.5%	16%	106%	84%	93.8%	89%	95%	103%	95.2%	104%	105%	98.5%	81.4%	91.2%	100%	97.5%	109%
CC1CN(CC(O)c2ccc(Br)cc2)CCO1 (stereo not given)	114%	96.9%	116%	123%	124%	99.9%	112%	106%	105%	104%	107%	113%	91.4%	105%	95.8%	101%	108%	108%	107%	119%
Cc1sc2nc(NCc3ccccc3)[nH]c(=O)c2c1C	73.4%	12.9%	75.7%	59.8%	69%	74.2%	52.4%	65.5%	73%	27.8%	33.2%	13.3%	46.1%	69%	30.8%	48.1%	45.5%	42.5%	53%	69.5%
C[C@]12CCC(=O)C=C1CC[C@H]1[C@@H]3C[C@@H](O)[C@](O)(C(=O)CO)[C@@]3(C)C[C@H](O)[C@@]12F	92.4%	110%	87%	102%	137%	85.5%	104%	91.9%	82.1%	85.6%	102%	103%	108%	99.9%	109%	95.3%	101%	98%	96%	107%
CCOC(=O)OCC(=O)[C@@]1(O)CC[C@H]2[C@@H]3CCC4=CC(=O)CC[C@]4(C)[C@H]3[C@@H](O)C[C@@]21C	101%	111%	75.7%	98.2%	127%	94%	129%	91.3%	93.4%	90.7%	105%	103%	119%	96.4%	103%	92%	98.2%	87.6%	89.8%	110%
COc1ccc(NS(=O)(=O)N2CCCCC2)cc1	116%	93.8%	117%	91.5%	105%	98.9%	113%	108%	102%	102%	115%	102%	115%	96.4%	111%	91.8%	97.1%	82.5%	100%	123%
COc1ccc(Oc2ccccc2NC(=O)CNC(=O)c2cccc3ccccc23)cc1	17.5% [5 µM]	8.48% [5 µM] (active)	72.9% [5 µM]	29.4% [5 µM]	10.3% [5 µM]	44.1% [5 µM]	13.2% [5 µM]	-21.5% [5 µM] (active)	48.6% [5 µM]	12.6% [5 µM]	17.2% [5 µM]	2.75% [5 µM] (active)	41.6% [5 µM]	51.4% [5 µM]	16.9% [5 µM]	21.5% [5 µM]	10.3% [5 µM]	37.5% [5 µM]	22.3% [5 µM]	60.6% [5 µM]
COC(=O)Nc1ccc2ccc3c(NC(=O)OC)ccc4ccc1c2c43 (tested in a mixture with another compound)	86.9%	25%	68.8%	54.1%	77.6%	67.7%	48.2%	50.7%	71.7%	25.4%	35.6%	30.6%	50.7%	60.8%	41%	48.4%	37.3%	41.5%	32.9%	73.3%
COc1ccc2c(c1)[n+](=O)c(/C=C/C(=O)c1cc(OC)c(OC)c(OC)c1)c(C)n2[O-]	17.5%	2.27% (active)	86%	84.1%	38.5%	69.4%	46.4%	70.2%	63.6%	63.6%	11%	47%	68.7%	97%	53.7%	55.2%	93.4%	63.8%	51.3%	71.6%
COc1ccc2c(c1)CC[C@@H]1[C@@H]2CC[C@]2(C)[C@@H](O)C(=O)C[C@@H]12	104%	94.2%	148%	109%	134%	97.1%	109%	100%	106%	110%	114%	105%	97.2%	102%	102%	95.1%	107%	94.5%	94%	113%
